Screening data deposited in PubChem by National Center for Advancing Translational Sciences (NCATS).
Shown are actives, neighbours in structure and some others; about 1.8% of the full set was active somewhere.
GLP-1R agonist = GLP-1 receptor (human) agonism. HEK293 GLP-1R CRE-luciferase, luminescence, 4-6 h; cells express a hypersensitive GLP-1R form. Potency, µM (highest dose often 45.6 µM), hits mostly activators. hit rate 0.007% among 380,000. AID 624172
PTHR1 agonist = PTHR1 (human) receptor agonism; Potency, µM (titrated, usually from 115 µM), usual class: activators; hit rate 0.075% among 410,000; HEK293 GP2 PTHR1 cells, GloSensor cAMP luminescence, 1 h; Q03431; note: nearly all actives have a fitted effect of over 55% in size
Target sequence (Q03431 whole entry, looked up): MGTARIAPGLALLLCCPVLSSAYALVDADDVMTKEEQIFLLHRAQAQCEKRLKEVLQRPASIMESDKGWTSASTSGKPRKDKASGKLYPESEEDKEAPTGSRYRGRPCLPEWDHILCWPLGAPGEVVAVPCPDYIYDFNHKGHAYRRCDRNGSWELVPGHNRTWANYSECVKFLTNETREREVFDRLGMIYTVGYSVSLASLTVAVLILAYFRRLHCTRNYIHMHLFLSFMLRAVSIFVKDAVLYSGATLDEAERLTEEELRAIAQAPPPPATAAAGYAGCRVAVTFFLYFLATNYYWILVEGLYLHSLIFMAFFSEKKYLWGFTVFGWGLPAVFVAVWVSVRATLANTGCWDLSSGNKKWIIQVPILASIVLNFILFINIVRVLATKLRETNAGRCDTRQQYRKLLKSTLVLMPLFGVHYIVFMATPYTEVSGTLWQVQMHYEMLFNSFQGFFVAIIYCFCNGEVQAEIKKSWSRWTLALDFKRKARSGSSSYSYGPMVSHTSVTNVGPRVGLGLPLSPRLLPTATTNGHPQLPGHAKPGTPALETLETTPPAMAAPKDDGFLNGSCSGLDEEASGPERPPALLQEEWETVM
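HEK-293-derived GP2 cells expressing PTHR1 and a GloSensor cAMP reporter, 3,000/well, plated overnight, given luciferin plus IBMX (each 0.5 mM as added) for 1 h at 37 °C, then compound for 1 h at 37 °C. Luminescence was read after 15 min at room temperature.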
GLP-1R inv ag = inverse agonists of human GLP-1 receptor; P43220; HEK293 GLP-1R CRE-luciferase, luminescence, 24 h; GLP-1R form is constitutively active; Potency, µM (top dose mostly 38.3 µM), hits mostly inhibitors; hit rate 1.6% among 410,000; note: nearly all actives have a fitted effect of over 55% in size
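Seeding at 200 cells/uL, 12 h culture, 24 hr compound treatment, then luciferase reagent and a luminescence read; cells are HEK293 stably expressing a constitutively active GLP-1R plus cAMP-responsive luciferase.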
TSHR antag = antagonists of human thyroid stimulating hormone receptor; activity change, negative = inhibition, % at 11.5 µM; TSHR-expressing cells, TSH-stimulated cAMP HTRF, 2 h; active compounds read low; hit rate 0.2% among 330,000; AID 504810; P16473;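 active = activity change below a set negative limit, meaning inhibition stronger than a set level, cut at about -70% in these data; inconclusive = activity change between two set negative limits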
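Cell-based HTRF cAMP assay; TSHR cells + compound, TSH EC80 (4nM final), 2 h, 37 deg C. Lysis with anti-cAMP cryptate and cAMP-d2, 30 min RT, read 665/620 nm.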
HEK293 tox = cytotoxicity counter-screen for GLP-1 receptor inverse agonists; Potency, µM (highest dose often 38.3 µM), hits mostly inhibitors; AID 624418; hit rate 0.13% among 410,000; HEK293 cAMP-luciferase reporter cells, luminescence, 24 h;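 note: loss of luciferase light is scored as toxicity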
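Cells in DMEM/10% Nu serum/1% pen-strep, 1536-well format. Pre-incubated 12 h, dosed with 23 nL compound, incubated a further 24 h. Luciferase detection, 12 min at room temp, luminescence.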
Large screens that a line does not name were inactive. Unless noted, calls come from the whole dose curve; as a rule, active = well fitted curve in the direction sought with a large enough effect; inconclusive = small, poorly fitted or top-dose-only effect, or another doubt; inactive = no such curve, though single readings can be large; an effect the other way counts as inactive or inconclusive.

Cc1[nH]c2ccc(OC(F)(F)F)cc2c1CCNCc1cccc([N+](=O)[O-])c1	GLP-1R inv ag inconclusive, HEK293 tox inconclusive
COC(=O)C1=C(c2ccc(OC(F)(F)F)cc2)C[C@@H]2CC[C@H]1N2C(=O)NCc1ccc(F)cc1	GLP-1R inv ag inconclusive
C[C@H](CO)N1C[C@H](C)[C@H](CN(C)C(=O)N[C@H](C)c2ccccc2)OCc2ccccc2-c2c(n(C)c3ccccc23)C1=O	GLP-1R inv ag inconclusive (no result: TSHR antag)
Nc1c(C(=O)NCC2CCCO2)c2nc3ccccc3nc2n1-c1ccccc1 (centres undefined)	GLP-1R inv ag inconclusive
NC(Cc1ccc(Oc2cc(I)c(O)c(I)c2)c(I)c1)C(=O)O (centres undefined)	none (no result: PTHR1 agonist, GLP-1R inv ag, TSHR antag, HEK293 tox)
c1ccc(Nc2nc(NCC3CCCO3)c3ccccc3n2)cc1 (centres undefined)	GLP-1R inv ag 8.9µM, HEK293 tox inconclusive
S=C=Nc1cccc(C2(N3CCCCC3)CCCCC2)c1	GLP-1R inv ag 8.9µM, HEK293 tox inconclusive
CC(C)(C)C(=O)OC1=CN(Cc2ccccc2)S(=O)(=O)c2ccccc21	none (no result: GLP-1R agonist, TSHR antag)
COc1ccc(NC(=O)CCn2cnc3onc(-c4ccc(F)cc4)c3c2=O)cc1OC	GLP-1R inv ag inconclusive (no result: GLP-1R agonist, TSHR antag)
OC(c1ccccc1)(c1ccc(Cl)cc1)C1CN2CCC1CC2 (centres undefined)	GLP-1R inv ag 1.6µM, HEK293 tox inconclusive
CCCCCN1C(=O)c2ccccc2[C@@]2(C(=O)OCC)Cc3cc(OC)ccc3[C@@H]12	GLP-1R inv ag 8.9µM, HEK293 tox inconclusive (no result: TSHR antag)
CCCCOc1ccc(CCN)cc1Cl	none
CCOC(=O)[C@]12Cc3cc(OC)ccc3[C@H]1N(Cc1ccccc1)C(=O)c1cc(F)c(F)cc12	GLP-1R inv ag inconclusive (no result: TSHR antag)
O=[N+]([O-])c1cccnc1N1CCC(c2cc(-c3cccc(C(F)(F)F)c3)n[nH]2)CC1	GLP-1R inv ag 8.9µM, HEK293 tox inconclusive
COc1ccc(-c2nn(-c3ccccc3)cc2C(=O)N2c3ccc(C)cc3C3CN(C)CCC32)cc1 (centres undefined)	GLP-1R inv ag 14µM
CCOC(=O)[C@]12Cc3cc(OC)ccc3[C@H]1N(Cc1ccccc1)C(=O)c1ccccc12	GLP-1R inv ag inconclusive (no result: TSHR antag)
CCN(CC)CCOc1ccc(/C(=C(/Cl)c2ccccc2)c2ccccc2)cc1	GLP-1R inv ag 11µM, HEK293 tox inconclusive
CCOc1ccc(N(C(C)C(=O)Nc2cc(Cl)ccc2OC)S(C)(=O)=O)cc1 (centres undefined)	GLP-1R inv ag inconclusive, HEK293 tox inconclusive (no result: GLP-1R agonist, TSHR antag)
O=c1[nH]c2ccccc2n1C1CCN(Cc2ccc(-c3nc4ccccc4nc3-c3ccccc3)cc2)CC1	GLP-1R inv ag inconclusive, HEK293 tox inconclusive (no result: TSHR antag)
CC1CN(c2nc(-c3ccc(Br)cc3)nnc2-c2ccccc2)CC(C)N1 (centres undefined)	GLP-1R inv ag 2.8µM, HEK293 tox inconclusive
CCOC(=O)[C@]12Cc3cc(C)ccc3[C@H]1N(Cc1ccccc1)C(=O)c1cc(F)c(F)cc12	GLP-1R inv ag 11µM (no result: TSHR antag)
COC(=O)c1cc(=O)n(-c2ccc(F)cc2)c(=Nc2ccc(F)cc2)s1	GLP-1R inv ag 4.5µM, HEK293 tox inconclusive
On1ccccc1=S	GLP-1R inv ag 7.9µM
O=C(Nc1cccc(Cl)c1)c1cc(S(=O)(=O)NCCc2ccc(Cl)cc2)ccc1F	GLP-1R inv ag 5.6µM, HEK293 tox inconclusive
CS(=O)c1nc(-c2ccc(Br)cc2)cc(-c2ccccc2)c1C#N (centres undefined)	GLP-1R inv ag inconclusive, TSHR antag -73, HEK293 tox inconclusive
COc1ccc2nc(N3CCN(C(=O)CS(=O)(=O)c4ccc(C)cc4)CC3)sc2c1	none (no result: GLP-1R agonist, TSHR antag)
Cc1ccc(NC(=O)COc2ccc(-c3nn(C)c(=O)c4ccccc34)cc2)c(C)c1	none (no result: GLP-1R agonist, TSHR antag)
O=C(Nc1ccc(Br)cc1)c1cccc(S(=O)(=O)N2CCc3ccccc32)c1	GLP-1R inv ag 2µM (no result: GLP-1R agonist, TSHR antag)
COc1ccccc1-c1nn2c(=O)cc(CN3CCN(C(=O)Nc4ccc(C)cc4Cl)CC3)nc2s1	none (no result: GLP-1R agonist, TSHR antag)
COc1ccc(CN(CCc2c[nH]c3ccccc23)Cc2ccc(OC)cc2)cc1	GLP-1R inv ag 10µM, HEK293 tox inconclusive (no result: TSHR antag)
c1ccc2c(c1)[IH]c1ccccc1-2	GLP-1R inv ag 4.5µM, HEK293 tox inconclusive (no result: TSHR antag)
CSc1ccc(C(=O)C2CCCN(Cc3cnc(SC)nc3)C2)cc1 (centres undefined)	GLP-1R inv ag inconclusive
Cc1ccc(C(=O)NCCSC2CCCCC2)cc1S(=O)(=O)Nc1ccccc1	GLP-1R inv ag 11µM, HEK293 tox inconclusive
C[C@H]1CN([C@@H](C)CO)C(=O)c2cccc(NC(=O)Nc3ccc(C(F)(F)F)cc3)c2O[C@@H]1CN(C)C(=O)Nc1ccc(F)cc1	GLP-1R inv ag 11µM, HEK293 tox inconclusive
Cc1nc(Nc2ccc(F)cc2)[nH]c(=O)c1CCC(C)C	GLP-1R inv ag 7.9µM, HEK293 tox inconclusive
CCOc1cc(C2NCc3ccccc3-n3cccc32)ccc1OC (centres undefined)	GLP-1R inv ag 10µM
CC/C(=C(\c1ccc(O)cc1)c1ccc(OCCN(C)C)cc1)c1ccccc1	GLP-1R inv ag inconclusive
CCc1ccc(NC(=O)c2ccc(F)c(S(=O)(=O)N3CCc4ccccc4C3)c2)cc1	GLP-1R inv ag 8.9µM (no result: GLP-1R agonist, TSHR antag)
CNCCCOc1ccc(Cl)cc1C(C)(C)C	GLP-1R inv ag 3.5µM, HEK293 tox inconclusive
O=C(Nc1ccc(Br)cc1)c1ccc(F)c(S(=O)(=O)N2CCCc3ccccc32)c1	GLP-1R inv ag 3.2µM (no result: GLP-1R agonist, TSHR antag)
COc1ccc(NC(=O)Nc2ccc3c(c2)C(=O)N([C@H](C)CO)C[C@H](C)[C@@H](CN(C)Cc2ccc(Cl)c(Cl)c2)OCCCC[C@@H](C)O3)cc1	GLP-1R inv ag 3.2µM (no result: TSHR antag)
O=P1(c2ccccc2)Nc2ccccc2N1c1ccccc1 (centres undefined)	GLP-1R inv ag 4.5µM (no result: TSHR antag)
COc1ccc(CNCCC(c2ccc(F)cc2)c2ccc(OC)cc2)cc1 (centres undefined)	GLP-1R inv ag inconclusive, HEK293 tox inconclusive
COc1ccc(CS(=O)(=O)/C(Cl)=C(/Cl)C(=O)Nc2ccc(OC)nc2)cc1	GLP-1R inv ag inconclusive, HEK293 tox 11µM
Brc1ccc2c(c1)C(OC1CN3CCC1CC3)c1ccccc1CS2 (centres undefined)	GLP-1R inv ag inconclusive, HEK293 tox 10µM
CCOc1ccccc1N1CCN(C(=O)c2ccc3c(c2)OCO3)CC1	GLP-1R inv ag inconclusive, HEK293 tox inconclusive
O=C1CC(=O)N(c2cccc(C(F)(F)F)c2)C(=O)N1	none
